# In the supplement of paper PMC8728848:
# About 410 targets per protein were measured; listed, in parts, are those with the strongest signals and a random draw of the rest.
# Assays:
# Assay in all cases: glycan array binding signal (z-score within array); higher = stronger binding
# Details in all cases: glycan notation: IUPAC condensed, linker removed
# [1] = target: Fuc(a1-2)Gal(b1-3)GlcNAc(b1-3)[Neu5Ac(a2-6)Gal(b1-4)GlcNAc(b1-6)]Gal(b1-4)Glc
# Outline: (§1)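 Glycan array data came from 3228 arrays in the Consortium for Functional Glycomics database, and only arrays with an available protein sequence were kept. Glycan names were put into IUPAC-condensed notation, and columns mapping to the same glycan were averaged. The binding signal is a within-array Z-score, averaged across arrays of one protein sequence run at different concentrations or buffers and across linkers. A negative Z-score can be read as non-binding.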
# [2] = target: Fuc(a1-2)Gal(b1-3)[Fuc(a1-4)]GlcNAc(b1-2)Man(a1-3)[Fuc(a1-2)Gal(b1-3)[Fuc(a1-4)]GlcNAc(b1-2)Man(a1-6)]Man(b1-4)GlcNAc(b1-4)[Fuc(a1-6)]GlcNAc(b1-4)[Fuc(a1-6)]GlcNAc
# Outline: as §1
# [3] = target: Fuc(a1-2)[Gal(a1-3)]Gal(b1-3)GlcNAc(b1-2)Man(a1-3)[Fuc(a1-2)[Gal(a1-3)]Gal(b1-3)GlcNAc(b1-2)Man(a1-6)]Man(b1-4)GlcNAc(b1-4)GlcNAc
# Outline: as §1
# [4] = target: Fuc(a1-2)[Gal(a1-3)]Gal(b1-4)GlcNAc
# Outline: as §1
# [5] = target: Fuc(a1-2)[Gal(a1-3)]Gal(b1-4)GlcNAc(b1-2)Man(a1-3)[Fuc(a1-2)[Gal(a1-3)]Gal(b1-4)GlcNAc(b1-2)Man(a1-6)]Man(b1-4)GlcNAc(b1-4)GlcNAc
# Outline: as §1
# [6] = target: Fuc(a1-2)[Gal(a1-3)]Gal(b1-4)GlcNAc(b1-3)GalNAc
# Outline: as §1
# [7] = target: Fuc(a1-2)[Gal(a1-3)]Gal(b1-4)[Fuc(a1-3)]GlcNAc
# Outline: as §1
# [8] = target: Fuc(a1-2)[GalNAc(a1-3)]Gal(b1-3)GalNAc(a1-3)[Fuc(a1-2)]Gal(b1-4)GlcNAc
# Outline: as §1
# [9] = target: Fuc(a1-2)[GalNAc(a1-3)]Gal(b1-3)GalNAc(b1-3)Gal(a1-4)Gal(b1-4)Glc
# Outline: as §1
# [10] = target: Fuc(a1-2)[GalNAc(a1-3)]Gal(b1-4)GlcNAc(b1-3)Gal(b1-4)GlcNAc(b1-3)Gal(b1-4)GlcNAc
# Outline: as §1
# [11] = target: Fuc(a1-2)[GalNAc(a1-3)]Gal(b1-4)GlcNAc(b1-6)GalNAc
# Outline: as §1
# [12] = target: Fuc(a1-3)[Gal(b1-4)]GlcNAc(b1-2)Man
# Outline: as §1
# [13] = target: Fuc(a1-3)[Gal3S(b1-4)]GlcNAc6S
# Outline: as §1
# Gal(a1-3)Gal(b1-4)Glc = target: Gal(a1-3)Gal(b1-4)Glc
# Outline: as §1
# Gal(a1-4)Gal(b1-4)Glc = target: Gal(a1-4)Gal(b1-4)Glc
# Outline: as §1
# [14] = target: Gal(b1-3)GlcNAc(a1-6)Gal(b1-4)GlcNAc
# Outline: as §1
# [15] = target: Gal(b1-3)GlcNAc(b1-2)Man(a1-3)[Gal(b1-3)GlcNAc(b1-2)Man(a1-6)]Man(b1-4)GlcNAc(b1-4)[Fuc(a1-6)]GlcNAc
# Outline: as §1
# [16] = target: Gal(b1-4)GlcNAc(b1-2)Man(a1-3)[Gal(b1-4)GlcNAc(b1-2)Man(a1-6)][GlcNAc(b1-4)]Man(b1-4)GlcNAc(b1-4)[Fuc(a1-6)]GlcNAc
# Outline: as §1
# [17] = target: Gal(b1-4)GlcNAc(b1-2)Man(a1-6)Man(b1-4)GlcNAc(b1-4)GlcNAc
# Outline: as §1
# [18] = target: Gal(b1-4)GlcNAc(b1-3)Gal(b1-4)GlcNAc
# Outline: as §1
# [19] = target: Gal(b1-4)GlcNAc(b1-3)Gal(b1-4)GlcNAc(b1-3)Gal(b1-4)GlcNAc(b1-2)Man(a1-3)[Gal(b1-4)GlcNAc(b1-3)Gal(b1-4)GlcNAc(b1-3)Gal(b1-4)GlcNAc(b1-2)Man(a1-6)]Man(b1-4)GlcNAc(b1-4)GlcNAc
# Outline: as §1
# [20] = target: Gal(b1-4)GlcNAc(b1-3)Gal(b1-4)GlcNAc(b1-3)Gal(b1-4)GlcNAc(b1-3)Gal(b1-4)GlcNAc(b1-3)Gal(b1-4)GlcNAc(b1-2)[Gal(b1-4)GlcNAc(b1-3)Gal(b1-4)GlcNAc(b1-3)Gal(b1-4)GlcNAc(b1-3)Gal(b1-4)GlcNAc(b1-3)Gal(b1-4)GlcNAc(b1-6)]Man(a1-6)[Gal(b1-4)GlcNAc(b1-3)Gal(b1-4)GlcNAc(b1-3)Gal(b1-4)GlcNAc(b1-3)Gal(b1-4)GlcNAc(b1-3)Gal(b1-4)GlcNAc(b1-2)Man(a1-3)]Man(b1-4)GlcNAc(b1-4)[Fuc(a1-6)]GlcNAc
# Outline: as §1
# [21] = target: Gal(b1-4)GlcNAc(b1-6)GalNAc
# Outline: as §1
# Gal3S4S(b1-4)GlcNAc = target: Gal3S4S(b1-4)GlcNAc
# Outline: as §1
# [22] = target: GalNAc(a1-3)GalNAc(b1-3)Gal(a1-4)Gal(b1-4)GlcNAc
# Outline: as §1
# [23] = target: GalNAc(b1-3)Gal(a1-4)Gal(b1-4)GlcNAc
# Outline: as §1
# GalNAc(b1-4)GlcNAc = target: GalNAc(b1-4)GlcNAc
# Outline: as §1
# [24] = target: GalNAc(b1-4)GlcNAc(b1-2)Man
# Outline: as §1
# [25] = target: GalNAc(b1-4)GlcNAc(b1-3)GalNAc(b1-4)GlcNAc
# Outline: as §1
# GalNAc(b1-4)GlcNAc6S = target: GalNAc(b1-4)GlcNAc6S
# Outline: as §1
# GlcA(b1-6)Gal = target: GlcA(b1-6)Gal
# Outline: as §1
# [26] = target: GlcNAc(a1-4)Gal(b1-4)GalNAc
# Outline: as §1
# [27] = target: GlcNAc(a1-4)Gal(b1-4)GlcNAc(b1-3)Gal(b1-4)GlcNAc
# Outline: as §1
# [28] = target: GlcNAc(b1-2)Gal(b1-3)GalNAc
# Outline: as §1
# [29] = target: GlcNAc(b1-2)[GlcNAc(b1-6)]Man(a1-6)[GlcNAc(b1-2)Man(a1-3)]Man(b1-4)GlcNAc(b1-4)GlcNAc
# Outline: as §1
# [30] = target: GlcNAc(b1-2)[GlcNAc(b1-6)]Man(a1-6)[GlcNAc(b1-2)Man(a1-3)]Man(b1-4)GlcNAc(b1-4)[Fuc(a1-6)]GlcNAc
# Outline: as §1
# [31] = target: GlcNAc(b1-3)Gal(b1-4)GlcNAc
# Outline: as §1
# [32] = target: GlcNAc(b1-3)Gal(b1-4)GlcNAc(b1-6)[Gal(b1-3)]GalNAc
# Outline: as §1
# GlcNAc(b1-4)GlcNAc = target: GlcNAc(b1-4)GlcNAc
# Outline: as §1
# [33] = target: Neu5Ac(a2-3)Gal(b1-3)GlcNAc
# Outline: as §1
# [34] = target: Neu5Ac(a2-3)Gal(b1-3)[GlcNAc(b1-6)]GalNAc
# Outline: as §1
# [35] = target: Neu5Ac(a2-3)Gal(b1-4)GlcNAc
# Outline: as §1
# [36] = target: Neu5Ac(a2-3)Gal(b1-4)GlcNAc(b1-3)Gal(b1-4)GlcNAc(b1-2)Man(a1-3)[Neu5Ac(a2-3)Gal(b1-4)GlcNAc(b1-3)Gal(b1-4)GlcNAc(b1-2)Man(a1-6)]Man(b1-4)GlcNAc(b1-4)GlcNAc
# Outline: as §1
# [37] = target: Neu5Ac(a2-3)Gal(b1-4)GlcNAc(b1-3)Gal(b1-4)GlcNAc(b1-3)Gal(b1-4)GlcNAc(b1-2)Man(a1-3)[Neu5Ac(a2-3)Gal(b1-4)GlcNAc(b1-3)Gal(b1-4)GlcNAc(b1-3)Gal(b1-4)GlcNAc(b1-2)Man(a1-6)]GalNAc
# Outline: as §1
# [38] = target: Neu5Ac(a2-3)Gal(b1-4)[Fuc(a1-3)]GlcNAc(b1-6)[Neu5Ac(a2-3)Gal(b1-3)]GalNAc
# Outline: as §1
# [39] = target: Neu5Ac(a2-6)Gal(b1-4)GlcNAc
# Outline: as §1
# [40] = target: Neu5Ac(a2-6)Gal(b1-4)GlcNAc(b1-2)Man(a1-3)[Neu5Ac(a2-3)Gal(b1-4)GlcNAc(b1-2)Man(a1-6)]Man(b1-4)GlcNAc(b1-4)GlcNAc
# Outline: as §1
# [41] = target: Neu5Ac(a2-6)Gal(b1-4)GlcNAc(b1-3)Gal(b1-3)GlcNAc
# Outline: as §1
# [42] = target: Neu5Ac(a2-6)GlcNAc(b1-4)GlcNAc(b1-4)GlcNAc
# Outline: as §1
# [43] = target: Neu5Ac(a2-8)Neu5Ac(a2-3)[GalNAc(b1-4)]Gal(b1-4)Glc
# Outline: as §1
binder,measurement,setting,value
SJA (Sophora japonica) (protein) FLGLFNSGGYSSSYQIVAVEFDTYINEWDPKTRHIGIDINSINSTKTVTWGWENGEVAIVLISYKAATETLTVSLTYPSSQTSYILSAAVDLKSILPEWVRIGF,glycan array binding signal (z-score),[1],-0.155
same,glycan array binding signal (z-score),[2],-0.175
same,glycan array binding signal (z-score),[3],4.34
same,glycan array binding signal (z-score),[4],2.19
same,glycan array binding signal (z-score),[5],4.98
same,glycan array binding signal (z-score),[6],0.012
same,glycan array binding signal (z-score),[7],6.46
same,glycan array binding signal (z-score),[8],-0.406
same,glycan array binding signal (z-score),[9],-0.202
same,glycan array binding signal (z-score),[10],0.248
same,glycan array binding signal (z-score),[11],-0.199
same,glycan array binding signal (z-score),[12],-0.248
same,glycan array binding signal (z-score),[13],-0.061
same,glycan array binding signal (z-score),Gal(a1-3)Gal(b1-4)Glc,-0.143
same,glycan array binding signal (z-score),Gal(a1-4)Gal(b1-4)Glc,-0.134
same,glycan array binding signal (z-score),[14],-0.076
same,glycan array binding signal (z-score),[15],-0.007
same,glycan array binding signal (z-score),[16],-0.337
same,glycan array binding signal (z-score),[17],-0.334
same,glycan array binding signal (z-score),[18],-0.148
same,glycan array binding signal (z-score),[19],2.39
same,glycan array binding signal (z-score),[20],2.24
same,glycan array binding signal (z-score),[21],-0.118
same,glycan array binding signal (z-score),Gal3S4S(b1-4)GlcNAc,-0.23
same,glycan array binding signal (z-score),[22],-0.341
same,glycan array binding signal (z-score),[23],-0.186
same,glycan array binding signal (z-score),GalNAc(b1-4)GlcNAc,3.38
same,glycan array binding signal (z-score),[24],2.46
same,glycan array binding signal (z-score),[25],8.25
same,glycan array binding signal (z-score),GalNAc(b1-4)GlcNAc6S,3.05
same,glycan array binding signal (z-score),GlcA(b1-6)Gal,-0.111
same,glycan array binding signal (z-score),[26],-0.15
same,glycan array binding signal (z-score),[27],-0.229
same,glycan array binding signal (z-score),[28],-0.192
same,glycan array binding signal (z-score),[29],-0.255
same,glycan array binding signal (z-score),[30],-0.375
same,glycan array binding signal (z-score),[31],-0.101
same,glycan array binding signal (z-score),[32],-0.24
same,glycan array binding signal (z-score),GlcNAc(b1-4)GlcNAc,-0.142
same,glycan array binding signal (z-score),[33],-0.139
same,glycan array binding signal (z-score),[34],-0.156
same,glycan array binding signal (z-score),[35],-0.241
same,glycan array binding signal (z-score),[36],0.783
same,glycan array binding signal (z-score),[37],3.51
same,glycan array binding signal (z-score),[38],-0.056
same,glycan array binding signal (z-score),[39],-0.22
same,glycan array binding signal (z-score),[40],-0.178
same,glycan array binding signal (z-score),[41],-0.207
same,glycan array binding signal (z-score),[42],-0.288
same,glycan array binding signal (z-score),[43],-0.232
